The test system of assay [1] is Vero E6 infected with SARS-CoV-2. Put plainly: morphology score (similarity to uninfected cells); higher = more like uninfected cells. Particulars: 24 h.
The test system is the same in assay [2]. Put plainly: SARS-CoV-2 infection rate relative to infected DMSO; higher = more infection, active = 60 or less. The following applies: 24 h.

In the case of `Cc1cc(Nc2ccc(NC(=O)c3ccc(Nc4ccnc5ccccc45)cc3)cc2)nc(N)n1` (0.833333 µM), in assay [1], the morphology score is -0.0128. In assay [2], the SARS-CoV-2 infection rate was 104% (inactive).
The compound `O=C(O)C1CSCN1` (stereo not given) [timonacic] (10 µM) had a morphology score in assay [1] of -0.0905. The SARS-CoV-2 infection rate in assay [2] is 110% (inactive).
Consider `CCc1cccc(N(C)C(=N)Nc2cccc3ccccc23)c1` [aptiganel] (10 µM), for which the morphology score in assay [1] turned out to be 0.0916. For the same compound, the SARS-CoV-2 infection rate in assay [2] is 104% (inactive).
On the same counts, the results for `COc1c(N2CCNC(C)C2)c(F)cc2c(=O)c(C(=O)O)cn(C3CC3)c12` (stereo not given) [gatifloxacin] (10 µM) are 0.0682 and 104% (inactive).
Regarding `CCCCNC(=O)[C@@H]1Cc2ccccc2N1C(=O)[C@@H](N)CC` [butabindide] (10 µM), the morphology score in assay [1] was 0.203. For the same compound, the SARS-CoV-2 infection rate in assay [2] is 86.5% (inactive).
Regarding `CC(C)(C)C(=O)NCCCC(=O)O` [pivagabine] (10 µM), the morphology score in assay [1] amounted to 0.0513. Also, the SARS-CoV-2 infection rate in assay [2] was 105% (inactive).
For the compound `CNc1cc(OC)c(C(=O)NC2CCN(Cc3ccccc3)C2C)cc1Cl` (stereo not given) [nemonapride] (10 µM), the morphology score in assay [1] came out at 0.642. Besides, the SARS-CoV-2 infection rate in assay [2] is 36.5% (active).
`C=CCSCC1Nc2cc(Cl)c(S(N)(=O)=O)cc2S(=O)(=O)N1` (stereo not given) [althiazide] (10 µM): the morphology score in assay [1] was -0.00232. For the same compound, the SARS-CoV-2 infection rate in assay [2] was 98% (inactive).
On the same counts, the results for `CCCCCCCCCCCCC/C=C/[C@@H](O)[C@@H](N)CO[P@](=O)(O)OCC[N+](C)(C)C` [sphingosylphosphorylcholine] (10 µM) are 0.000181 and 112% (inactive).
For the compound `C[C@]12CCC(=O)C=C1CC[C@@H]1[C@@H]2[C@@H](O)C[C@@]2(C)[C@H]1CC[C@]2(O)C(=O)COC(=O)CCC(=O)O` [hydrocortisone-hemisuccinate] (10 µM), the morphology score in assay [1] is -0.338. Moreover, in assay [2], the SARS-CoV-2 infection rate was 116% (inactive).

Source of the values: the supplement of paper PMC13380429.
